# Bioassay records from PubChem.
# The full list was thinned out, with hits kept by preference.
# Pf Dd2 inh: qHTS Primary assay for Inhibitors of Plasmodium falciparum Dd2 growth in vitro; hit rate 4.3% among 120,000; Potency, µM (top dose mostly 28.9 µM), usual class: inhibitors; AID 1347417, 2020; P. falciparum Dd2 growth, SYBR Green, 72 h; active = well fitted inhibition curve with a large enough effect; also: nearly all actives have a fitted effect of over 65% in size
#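 Readout: SYBR Green fluorescence, 485 nm excitation, 535 nm emission, after ~16 h lysis at 37C. Before that, Dd2-infected red cells (2.5% hematocrit) grew 72 h with compound, 29 uM top final concentration.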
# A number is an active result; i = inactive; [ ] = remark or other dose.
SMILES,Pf Dd2 inh
CC(C)c1nc2c(NC(=O)Nc3cccc(Cl)c3)cccn2n1,i
O=C1NC(=NC2CCCCC2)C2(CCN(CC3CCCCC3)CC2)N1c1cc(F)cc(F)c1,i
COCCNC(=O)c1ccc2c(c1)N(C)C(CC(=O)NCCO)CO2 (stereo not given),i
CC(C)OCc1cc(CN2CCN(c3ccccc3)CC2)c(O)c2ncccc12,2.5µM
CCn1cc(-c2ccc(C)cc2)cc1C(=O)NCCN1CCOCC1,i
CC(C)CCN1CCC(O)(c2csc(CN3CC[C@@H](O)C3)n2)CC1,i
COc1ccc(NC(=O)C2=NO[C@@H]3CN(c4cccnc4)C[C@H]23)cc1,i
Cc1ccc(NC(=O)NC[C@H]2O[C@@H](CC(=O)NCCN3CCOCC3)[C@H](O)[C@@H]2O)cc1,i
CC(C)c1nc2c(c(-c3ccc(O)cc3)n1)CCN(CC1CCCCC1)CC2,1.12µM
COCC(=O)NC[C@@H]1C=C(C)[C@H](Cc2nc3ccc(F)cc3[nH]2)C[C@H]1C(C)C,13µM
O=C(CCc1cc(=O)[nH]o1)N[C@H](c1ccccn1)C1CC(O)C1 (stereo not given in full),i
Cc1cccc2oc(CNC(=O)C(c3cccnc3)N3CCOCC3)nc12 (stereo not given),i
CN(CCC(O)c1ccccc1)Cc1cn(-c2ccccc2)nn1 (stereo not given),8.9µM
O=C(NC1CC1)[C@@H]1C[C@H](Oc2cccnc2)CN1S(=O)(=O)c1cccc(F)c1,i
COc1ccc(NC(=O)CCSc2nc(-c3ccco3)cc(C(F)(F)F)n2)cc1,i
Cc1ccc(C(=O)NCC(=O)N2CCCCCCNC(=O)CC2c2ccccc2)cn1 (stereo not given),i
CCC1=Nc2cc(C(=O)NCCC(C)C)ccc2Sc2ccc(Br)cc21,13µM
COc1cccc(CNC(=O)[C@@H]2C[C@@H](O)CN2C2CCN(C(=O)C(C)C)CC2)c1,i
OC[C@H]1CCN(c2nnnn2-c2ccc(Oc3ccccc3)cc2)C[C@H]1O,i
Cc1ncoc1C(=O)N1CCC[C@H](n2c(=O)n(C)c3cccnc32)C1,i
COc1cccc(NS(=O)(=O)c2ccc3c(c2)CCCN3C(=O)C2CCC2)c1,i
COc1ccc(CN2Cc3[nH]nc(-c4ccccc4)c3CC2=O)cc1,i
COCc1noc([C@@H]2CN(Cc3cccc(F)c3)C[C@H]2COC)n1,i
C#CCN(C)C(=O)[C@@H]1CCCN1[C@@H](C(=O)NC)c1ccc(OC)cc1,i
CCNC(=O)c1ccc(CC2CCN(C(C)=O)CC2)cc1,i
SMILES,Pf Dd2 inh
COCC1CN(C(C)=O)CC12CCN(Cc1ccc(Cl)c(F)c1)CC2 (stereo not given),i
Cc1ccc(CNC(=O)CCC2CCCN(S(=O)(=O)c3ccc(F)cc3)C2)cc1 (stereo not given),i
CCOC(=O)c1c(C)[nH]c(C)c1S(=O)(=O)N1CCC(C(=O)N2CCN(c3ccccc3F)CC2)CC1,i
Cc1cccc(Cn2c(=O)n(Cc3ccccc3)c(=O)c3oc4ccccc4c32)c1,i
Cc1cccc(NC(=O)C2CCN(c3nnc(-n4c(C)ccc4C)s3)CC2)c1C,i
COc1ccc(-n2nc(C3CCN(Cc4ccc(C#N)cc4)CC3)[nH]c2=O)cc1,i
CN1CCc2nc3sc(C(=O)Nc4ccccc4OC(F)(F)F)c(N)c3cc2C1,i
COCC1CN(C)CC12CCN(Cc1cc(Br)ccc1F)CC2 (stereo not given),3.5µM
O=C(c1cccs1)N1C[C@@H]2C[C@H](C1)c1c(-c3ccc(Cl)cc3)ccc(=O)n1C2,i
O=C(COc1ccccc1)N1CCN(c2cc(C(F)(F)F)ncn2)CC1,i
Cc1ccc(Cc2ccccc2C(=O)N2C[C@@H](C)[C@@](C)(O)C2)cc1,i
Cc1ccccc1NC(=O)COc1ccc(-c2nnc3n2CCCC3)cc1,11µM
COc1cccc(CN2Cc3cc(NC(=O)c4cc(OC)cc(OC)c4)ccc3OCC2=O)c1,4.5µM
COc1cccc([C@@H]2Nc3ccc(C(=O)O)cc3[C@@H]3C=CC[C@@H]32)c1OC,i
CCN(CC)C(=O)C1=C(C)Nc2nc3ccccc3n2C1c1cccc(Cl)c1 (stereo not given),11µM
O=C(Nc1cccc(Cl)c1)c1c(NC(=O)C(F)(F)F)sc2c1CCCC2,13µM
Cc1cccc(S(=O)(=O)c2cn(Cc3ccccc3)c3cc(N4CCC(C)CC4)c(F)cc3c2=O)c1,10µM
O=C([C@@H]1C[C@H](Oc2cccnc2)CN1C(=O)CCc1ccccc1)N1CCOCC1,i
c1ccc(-c2nc(-c3cnccn3)no2)c(OC2CCNC2)c1 (stereo not given),i
COCCNC(=O)C(=O)NCC(c1cccnc1)N1CCN(c2ccccc2F)CC1 (stereo not given),i[0.594 µM]
CC1(C)CN(C(=O)c2coc(COc3ccc4c(c3)OCO4)n2)CCO1,i
COc1ccc(C(=O)N2CC(=O)Nc3ccc(Br)cc3C2c2ccc(F)cc2)cc1OC (stereo not given),i
O=C(c1ccccc1F)N1CCC(N2CC3CCCN3C2=O)CC1 (stereo not given),i
CC(C)Oc1cccc2c1c(NC(=O)C1CCN(C)C1)nn2Cc1ccccc1 (stereo not given),2.2µM
CCN1c2cc(C(=O)NCc3ccc(Cl)cc3)ccc2C(=O)N2CCCCC21 (stereo not given),8.9µM
SMILES,Pf Dd2 inh
O=C(Cc1ccc(F)cc1)N1CCC[C@H]1c1nc(-c2ccc(F)cc2)no1,i
CCOc1ccc(CNC(=O)c2cnc(SC)nc2CC)cc1,i[5.79 µM]
COc1cccc(C2=CC(c3ccccc3F)n3c(nc4ccccc43)N2)c1 (stereo not given),i
COc1ccc(OCCn2c(NC(=O)c3ccc(OC)cc3)nc3ccccc32)cc1,i
Cc1noc(-c2cn(C3CCN(C(=O)c4ccoc4)C3)nn2)n1 (stereo not given),i
CCC(=O)Nc1cccc(OCC(=O)NCc2sc(C)nc2CC)c1,i
CC(C)n1nc(OC(C)(C)C(=O)NC2CC2)c2cc(CN3CCOCC3)ccc21,i
COCc1ccc(C(=O)N2CCn3nc(CCC(=O)NC4CC4)cc3C2)o1,i
COc1cccc(NC(=O)c2ccc(-c3nnc4ccc(NC(=O)C5CCC5)cn34)cc2)c1,0.282µM
O=C(N[C@H]1CCOC[C@H]1C1CCOCC1)c1cnc(CN2CCCC2)s1,i
CN1CCN(CCC(=O)Nc2ccc(Cl)cc2)CC1,i
COc1ccc(C2C=C(c3ccccc3)Nc3nc(NC(=O)/C=C/c4ccccc4OC)nn32)cc1 (stereo not given),10µM
Cc1cc(C)c(NC(=O)Nc2ccc3snnc3c2)c(C)c1,i
COc1ccc(-n2ncc(C(=O)N3CCN(c4ncccn4)CC3)c2C2CCN(C(=O)OC(C)(C)C)CC2)cc1,i
Cc1nc2c(c(-c3ccc(Cl)cc3)n1)CCN(C(=O)Nc1ccccc1)CC2,i
O=S(=O)(c1cccs1)N1CCC(c2nc(CCOc3ccc(F)cc3)no2)C1 (stereo not given),i
Cc1cccc(C(=O)N2CCC(C(NC(=O)c3ccccc3)C(=O)N3CCCCC3)CC2)c1 (stereo not given),11µM
CC(C)(O)C#Cc1ccc(CN2CCCC(CCC(=O)Nc3ccccc3F)C2)s1 (stereo not given),i
CCc1nncn1C1CCN(S(=O)(=O)c2ccc(OC)cc2)CC1,i
CN1Cc2ccc(NCc3ccccc3)nc2C(C)(C(=O)NCCOc2ccccc2)C1 (stereo not given),i
Cn1c([C@H]2CCN(Cc3ccc(Cl)cc3)C2)nc2ccccc21,i
Cn1ncc(N2CCN(CC3(O)CCCNC3)CC2)cc1=O (stereo not given),i
Cc1ncsc1C(=O)N1CCC(C(=O)O)(n2ccc(-c3ccco3)n2)CC1,i
CNC(=O)NC[C@H]1CCN(Cc2cccc(F)c2F)C[C@H]1N(C)C,i
O=C1NC(C(=O)NC2CCN(Cc3ccccc3)CC2)Cn2cccc21 (stereo not given),i
CN(C)CCN(C)CC[C@H]1CN(C(=O)Cc2ccccc2)CC[C@H]1CC(=O)O,i
